# Measured values reported in PubChem BioAssay.
# Some of the results follow. Active and inactive are the calls of the source. Rule as the data show it, unless noted: active = activity above about 50%; inactive = the rest.
# Assays:
# [1] = biological target: Tumor necrosis factor receptor superfamily member 10B (Homo sapiens) (UniProt O14763); test: caspase-8 TRAIL sensitization, hit retest, confirmation, cell-based, NB7+caspase-8, with/without TRAIL, luminescence panel (AID 651596); details: NB7 neuroblastoma + caspase-8, TRAIL sensitization, luminescence viability, with TRAIL, mean of runs, at 10 µM, stronger effect = higher value
# [2] = as above; details: NB7 neuroblastoma + caspase-8, without TRAIL, luminescence viability, without TRAIL, mean of runs, at 10 µM
# [3] = HIF-2a reporter inhibitor retest, confirmation, luminescence, 786-0 RCC cells (AID 651580;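 active = mean inhibition across four replicates of at least 40 percent at the single tested concentration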); details: HIF-2a luciferase reporter luminescence, overnight, at 18.8 µM, stronger effect = higher value
# [4] = HIF-1a luciferase reporter signal reduction – MiaPaCa-2 cells, single concentration, counter-screen for HIF-2a inhibitor project, confirmation (AID 651589;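 active = mean inhibition of the reporter signal across four replicates at the single tested dose of 50% or more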); details: MiaPaCa-2 HIF-1a luciferase reporter, desferoxamine, overnight; at 18.8 µM; stronger effect = higher value
# Chain of Tumor necrosis factor receptor superfamily member 10B (Homo sapiens) (O14763 whole entry, looked up): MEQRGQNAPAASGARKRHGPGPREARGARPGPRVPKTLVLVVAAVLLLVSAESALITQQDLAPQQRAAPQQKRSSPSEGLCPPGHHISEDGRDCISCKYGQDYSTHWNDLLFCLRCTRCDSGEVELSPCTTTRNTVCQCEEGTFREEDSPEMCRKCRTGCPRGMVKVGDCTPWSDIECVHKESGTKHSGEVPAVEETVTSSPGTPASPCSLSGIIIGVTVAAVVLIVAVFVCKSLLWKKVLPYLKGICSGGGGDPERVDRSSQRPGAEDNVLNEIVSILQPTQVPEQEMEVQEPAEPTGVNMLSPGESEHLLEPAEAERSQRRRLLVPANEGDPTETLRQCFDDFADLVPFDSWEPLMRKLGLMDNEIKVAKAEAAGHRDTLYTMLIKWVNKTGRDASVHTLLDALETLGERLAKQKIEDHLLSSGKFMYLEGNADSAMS
SMILES,activity [1],activity [2],inhibition [3],inhibition [4]
CCOc1ccc(C(=O)O/N=C(\N)c2ccccn2)cc1OCC,82.3%,88.9%,–,–
CC[C@@H](C)[C@H](NC(=O)CCc1c(C)c2cc3c4c(oc3c(C)c2oc1=O)CCCC4)C(=O)O,–,–,68.5% (active),44.4% (inactive)
Cc1ccc(C(=O)Nc2ccc3ncccc3c2)cc1,93.4%,92.9%,–,–
Cc1ccc(-c2noc(CNC(=O)c3ccoc3C)n2)cc1,–,–,0.91% (inactive),-16.7% (inactive)
NC(N)=Nc1nc(-c2ccccc2)c2cc(Cl)ccc2n1,–,–,17.8% (inactive),107% (active)
Cc1ccc2nc(-c3ccc(NC(=O)COC(=O)c4ccc(Br)o4)cc3)sc2c1,62%,67.4%,–,–
Cc1ccc(NC(=S)NC(NC(=O)Cc2cccc3ccccc23)C(Cl)(Cl)Cl)cc1 (stereo not drawn),–,–,-32.9% (inactive),98.7% (active)
COc1ccc(C(=O)/C=C/c2ccc(-c3ccccc3)cc2)cc1CSCC(=O)O,–,–,-10.7% (inactive),62.4% (active)
Cc1cc(NC(=O)/C=C/c2ccccc2Cl)n(-c2nc3ccccc3[nH]2)n1,78.8%,82.4%,–,–
Cc1cc(-c2ccc(F)cc2)n2ncc(-c3ccccc3)c2n1,76.6%,84.3%,–,–
O=C(/C=C/c1ccc2c(c1)OCO2)Nc1cccnc1,71.1%,76.2%,–,–
Cc1ccc(-n2c(C3CC3c3ccc(Cl)cc3)n[nH]c2=S)cc1 (stereo not drawn),52.8%,46.7%,–,–
COCC(C)n1c(C)cc(C(=O)COC(=O)c2n[nH]c3ccccc23)c1C (stereo not drawn),58.5%,51.9%,–,–
CCN1CCN(c2ccc(S(=O)(=O)N3CCCCC3)cc2NC(=O)c2ccc([N+](=O)[O-])s2)CC1,49.6%,54.1%,–,–
